Measurements published in article PMC11006913.
Numbering of substitutions follows the chain as printed.

Assays:
Test in all cases: PBM; 200 nM protein, PBS
Details in all cases: dsDNA, one strand shown
SIX6 [1] = target: T1, SIX6 (Homo sapiens, UniProt O95475 114-200, T165P)
T1 sequence: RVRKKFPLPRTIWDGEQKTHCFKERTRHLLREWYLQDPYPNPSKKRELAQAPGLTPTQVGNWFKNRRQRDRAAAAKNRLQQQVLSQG

SIX6 [2] = target: T2, SIX6 (Homo sapiens, UniProt O95475 114-200, H141N)
T2 sequence: T1 sequence with H28N, P52T

SIX6 [3] = target: T3, SIX6 (Homo sapiens, UniProt O95475 114-200, T165A)
T3 sequence: T1 sequence with P52A

VENTX = target: T4, VENTX (Homo sapiens, UniProt O95231 78-163, Y115F)
T4 sequence: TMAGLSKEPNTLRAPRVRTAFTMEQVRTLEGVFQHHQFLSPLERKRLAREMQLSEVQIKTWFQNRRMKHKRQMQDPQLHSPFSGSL

PAX4 [4] = target: T5, PAX4 (Homo sapiens, UniProt O43316 9-242)
T5 sequence: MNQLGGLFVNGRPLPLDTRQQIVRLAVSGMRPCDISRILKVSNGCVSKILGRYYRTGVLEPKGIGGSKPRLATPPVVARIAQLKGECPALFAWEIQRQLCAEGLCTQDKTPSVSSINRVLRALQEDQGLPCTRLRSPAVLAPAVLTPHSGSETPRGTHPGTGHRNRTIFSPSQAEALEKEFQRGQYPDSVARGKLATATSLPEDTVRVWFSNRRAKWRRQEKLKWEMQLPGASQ

PITX2 = PITX2 (Homo sapiens, UniProt Q99697 72-157)
PAX4 [5] = target: T6, PAX4 (Homo sapiens, UniProt O43316 9-242, F177V)
T6 sequence: T5 sequence with F169V

PAX4 [6] = target: T7, PAX4 (Homo sapiens, UniProt O43316 9-242, F177Y)
T7 sequence: T5 sequence with F169Y

PAX4 [7] = target: T8, PAX4 (Homo sapiens, UniProt O43316 9-242, R227W)
T8 sequence: T5 sequence with R219W

SIX6 [8] = target: T9, SIX6 (Homo sapiens, UniProt O95475 114-200, T139Q)
T9 sequence: T1 sequence with T26Q, P52T

ALX1 [9] = target: ALX1 (Homo sapiens, UniProt Q15699 118-204, L144V)
ALX1 [10] = target: ALX1 (Homo sapiens, UniProt Q15699 118-204, L144R)
ALX1 [11] = target: ALX1 (Homo sapiens, UniProt Q15699 118-204)
SIX6 [12] = target: T10, SIX6 (Homo sapiens, UniProt O95475 114-200, L167M)
T10 sequence: T1 sequence with P52T, L54M

HOXB6 [13] = target: HOXB6 (Homo sapiens, UniProt P17509 132-218, K202E)
HOXA4 = HOXA4 (Homo sapiens, UniProt Q00056 201-287, R217L)
HOXB6 [14] = target: HOXB6 (Homo sapiens, UniProt P17509 132-218)
ALX3 [15] = target: ALX3 (Homo sapiens, UniProt O95076 139-225, N203Q)
ALX3 [16] = target: ALX3 (Homo sapiens, UniProt O95076 139-225)
ALX3 [17] = target: ALX3 (Homo sapiens, UniProt O95076 139-225, N203S)
ALX3 (Homo sapiens, UniProt O95076 139-225, N203S), sequence (O95076 139-225 N203S): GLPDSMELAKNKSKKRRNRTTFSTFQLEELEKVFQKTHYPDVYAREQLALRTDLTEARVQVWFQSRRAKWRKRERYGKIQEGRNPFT

ALX1 (Homo sapiens, UniProt Q15699 118-204, L144V), sequence (Q15699 118-204 L144V): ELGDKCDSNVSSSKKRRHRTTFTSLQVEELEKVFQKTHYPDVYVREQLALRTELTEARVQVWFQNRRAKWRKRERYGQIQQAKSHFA
ALX1 (Homo sapiens, UniProt Q15699 118-204), sequence (Q15699 118-204): as the sequence (Q15699 118-204 L144V) above, with V27L counted along it
HOXB6 (Homo sapiens, UniProt P17509 132-218, K202E), sequence (P17509 132-218 K202E): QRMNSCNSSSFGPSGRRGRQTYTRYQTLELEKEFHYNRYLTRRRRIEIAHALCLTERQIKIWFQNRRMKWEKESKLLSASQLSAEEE
HOXA4, sequence (Q00056 201-287 R217L): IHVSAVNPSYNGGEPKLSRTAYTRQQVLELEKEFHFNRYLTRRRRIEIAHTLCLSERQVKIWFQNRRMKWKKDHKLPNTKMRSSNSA
HOXB6 (Homo sapiens, UniProt P17509 132-218), sequence (P17509 132-218): as the sequence (P17509 132-218 K202E) above, with E71K counted along it
ALX1 (Homo sapiens, UniProt Q15699 118-204, L144R), sequence (Q15699 118-204 L144R): as the sequence (Q15699 118-204 L144V) above, with V27R counted along it
ALX3 (Homo sapiens, UniProt O95076 139-225, N203Q), sequence (O95076 139-225 N203Q): as the sequence (O95076 139-225 N203S) above, with S65Q counted along it
ALX3 (Homo sapiens, UniProt O95076 139-225), sequence (O95076 139-225): as the sequence (O95076 139-225 N203S) above, with S65N counted along it

## CAGGATCA
SIX6 [1]
  binding signal: 9.29 upbm affinity estimate (log intensity, higher = more binding, comparable within an allelic series)

## GCTATCAC
SIX6 [1]
  binding signal: 9.24 upbm affinity estimate (log intensity, higher = more binding, comparable within an allelic series)

## ACCGATCG
SIX6 [1]
  binding signal: 9.18 upbm affinity estimate (log intensity, higher = more binding, comparable within an allelic series)

## CTGATACA
SIX6 [2]
  binding signal: 11 upbm affinity estimate (log intensity, higher = more binding, comparable within an allelic series)
SIX6 [3]
  binding signal: 11 upbm affinity estimate (log intensity, higher = more binding, comparable within an allelic series)

## GGATCGGA
SIX6 [1]
  binding signal: 9.23 upbm affinity estimate (log intensity, higher = more binding, comparable within an allelic series)

## CGGATACC
SIX6 [1]
  binding signal: 9.26 upbm affinity estimate (log intensity, higher = more binding, comparable within an allelic series)

## ACGGATCG
SIX6 [1]
  binding signal: 9.19 upbm affinity estimate (log intensity, higher = more binding, comparable within an allelic series)

## GCCGATAC
SIX6 [1]
  binding signal: 9.22 upbm affinity estimate (log intensity, higher = more binding, comparable within an allelic series)

## GGGGATCA
SIX6 [1]
  binding signal: 9.12 upbm affinity estimate (log intensity, higher = more binding, comparable within an allelic series)

## CGGATCAG
SIX6 [1]
  binding signal: 9.26 upbm affinity estimate (log intensity, higher = more binding, comparable within an allelic series)

## CGCGGATC
SIX6 [1]
  binding signal: 9.18 upbm affinity estimate (log intensity, higher = more binding, comparable within an allelic series)

## GATACGCC
SIX6 [1]
  binding signal: 9.27 upbm affinity estimate (log intensity, higher = more binding, comparable within an allelic series)

## GGATACCC
SIX6 [1]
  binding signal: 9.29 upbm affinity estimate (log intensity, higher = more binding, comparable within an allelic series)

## CGATTAGA
VENTX
  binding signal: 10.8 upbm affinity estimate (log intensity, higher = more binding, comparable within an allelic series)

## CCGATCCG
SIX6 [1]
  binding signal: 9.19 upbm affinity estimate (log intensity, higher = more binding, comparable within an allelic series)

## CGATACCG
SIX6 [1]
  binding signal: 9.14 upbm affinity estimate (log intensity, higher = more binding, comparable within an allelic series)

## TCTGATCA
PAX4 [4]
  binding signal: 10.5 upbm affinity estimate (log intensity, higher = more binding, comparable within an allelic series)
PITX2
  binding signal: 9.44 upbm affinity estimate (log intensity, higher = more binding, comparable within an allelic series)
PAX4 [5]
  binding signal: 9.89 upbm affinity estimate (log intensity, higher = more binding, comparable within an allelic series)
PAX4 [6]
  binding signal: 9.94 upbm affinity estimate (log intensity, higher = more binding, comparable within an allelic series)
PAX4 [7]
  binding signal: 9.94 upbm affinity estimate (log intensity, higher = more binding, comparable within an allelic series)

## CGGGTATC
SIX6 [1]
  binding signal: 9.28 upbm affinity estimate (log intensity, higher = more binding, comparable within an allelic series)
SIX6 [8]
  binding signal: 11.1 upbm affinity estimate (log intensity, higher = more binding, comparable within an allelic series)

## ATCGATCA
VENTX
  binding signal: 9.96 upbm affinity estimate (log intensity, higher = more binding, comparable within an allelic series)

## CCGGATCC
SIX6 [1]
  binding signal: 9.14 upbm affinity estimate (log intensity, higher = more binding, comparable within an allelic series)

## GGGATCAC
SIX6 [1]
  binding signal: 9.32 upbm affinity estimate (log intensity, higher = more binding, comparable within an allelic series)
SIX6 [8]
  binding signal: 11.1 upbm affinity estimate (log intensity, higher = more binding, comparable within an allelic series)

## ATCGATCG
PAX4 [4]
  binding signal: 10.5 upbm affinity estimate (log intensity, higher = more binding, comparable within an allelic series)
PAX4 [5]
  binding signal: 10 upbm affinity estimate (log intensity, higher = more binding, comparable within an allelic series)
PAX4 [6]
  binding signal: 10.1 upbm affinity estimate (log intensity, higher = more binding, comparable within an allelic series)

## ACGGATAA
PAX4 [4]
  binding signal: 10.8 upbm affinity estimate (log intensity, higher = more binding, comparable within an allelic series)
ALX1 [9]
  binding signal: 8.5 upbm affinity estimate (log intensity, higher = more binding, comparable within an allelic series)
ALX1 [10]
  binding signal: 8.23 upbm affinity estimate (log intensity, higher = more binding, comparable within an allelic series)
PAX4 [5]
  binding signal: 10.1 upbm affinity estimate (log intensity, higher = more binding, comparable within an allelic series)
PAX4 [6]
  binding signal: 10.2 upbm affinity estimate (log intensity, higher = more binding, comparable within an allelic series)
ALX1 [11]
  binding signal: 8.73 upbm affinity estimate (log intensity, higher = more binding, comparable within an allelic series)

## AATCGTAT
PAX4 [4]
  binding signal: 10.8 upbm affinity estimate (log intensity, higher = more binding, comparable within an allelic series)
PAX4 [5]
  binding signal: 10.3 upbm affinity estimate (log intensity, higher = more binding, comparable within an allelic series)

## CCGATACC
SIX6 [1]
  binding signal: 9.05 upbm affinity estimate (log intensity, higher = more binding, comparable within an allelic series)
SIX6 [12]
  binding signal: 10 upbm affinity estimate (log intensity, higher = more binding, comparable within an allelic series)

## AAATCGGT
VENTX
  binding signal: 9.94 upbm affinity estimate (log intensity, higher = more binding, comparable within an allelic series)

## GGGGATAC
SIX6 [1]
  binding signal: 9.17 upbm affinity estimate (log intensity, higher = more binding, comparable within an allelic series)

## CCGGATAC
SIX6 [1]
  binding signal: 9.26 upbm affinity estimate (log intensity, higher = more binding, comparable within an allelic series)

## AATCGATT
VENTX
  binding signal: 10.7 upbm affinity estimate (log intensity, higher = more binding, comparable within an allelic series)
HOXB6 [13]
  binding signal: 9.7 upbm affinity estimate (log intensity, higher = more binding, comparable within an allelic series)
HOXA4
  binding signal: 12 upbm affinity estimate (log intensity, higher = more binding, comparable within an allelic series)
HOXB6 [14]
  binding signal: 11 upbm affinity estimate (log intensity, higher = more binding, comparable within an allelic series)

## TCTTATCA
PAX4 [4]
  binding signal: 10.6 upbm affinity estimate (log intensity, higher = more binding, comparable within an allelic series)
ALX3 [15]
  binding signal: 8.33 upbm affinity estimate (log intensity, higher = more binding, comparable within an allelic series)
ALX3 [16]
  binding signal: 9.29 upbm affinity estimate (log intensity, higher = more binding, comparable within an allelic series)
ALX3 [17]
  binding signal: 8.36 upbm affinity estimate (log intensity, higher = more binding, comparable within an allelic series)

## GATCCCCA
SIX6 [1]
  binding signal: 9.34 upbm affinity estimate (log intensity, higher = more binding, comparable within an allelic series)

## CCCCTATC
SIX6 [1]
  binding signal: 9.29 upbm affinity estimate (log intensity, higher = more binding, comparable within an allelic series)
